# Bioassay records (PubChem BioAssay)
# Tb PFK block = T. brucei PFK enzyme inhibition; Potency, µM (highest dose often 57.5 µM), for the others: top-dose activity, negative = inhibition, actives largely listed as inhibitors; AID 485367; T. brucei PFK, ADP-Glo luminescence; 0.17% of 330,000 active; O15648;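 further: 0% = uninhibited 1x PFK enzyme wells and -100% = no-enzyme wells; nearly all actives have a fitted effect of over 60% in size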
# Target sequence (O15648 whole entry, looked up): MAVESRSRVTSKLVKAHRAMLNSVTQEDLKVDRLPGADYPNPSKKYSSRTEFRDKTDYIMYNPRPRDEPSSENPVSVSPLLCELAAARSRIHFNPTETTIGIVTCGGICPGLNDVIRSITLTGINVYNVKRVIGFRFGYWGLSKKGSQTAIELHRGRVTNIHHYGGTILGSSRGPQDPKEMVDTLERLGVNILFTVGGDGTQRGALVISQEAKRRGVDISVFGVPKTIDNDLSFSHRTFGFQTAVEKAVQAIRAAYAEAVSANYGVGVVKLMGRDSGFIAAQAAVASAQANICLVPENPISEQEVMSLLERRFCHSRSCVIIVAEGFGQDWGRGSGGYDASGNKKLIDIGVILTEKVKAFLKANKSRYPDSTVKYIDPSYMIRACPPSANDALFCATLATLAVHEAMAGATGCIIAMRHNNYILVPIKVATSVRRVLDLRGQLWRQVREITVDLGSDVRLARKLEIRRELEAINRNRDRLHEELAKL
#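 Activity is normalized to no-enzyme wells (full inhibition) and 1.25 nM enzyme wells (no inhibition). Reaction: 0.5 mM F6P, 0.1 mM ATP, 45 min RT, ADP-Glo luminescence; concentration-response curves fitted and classed by quality.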
# Tb PGK inh = inhibitors of T. brucei phosphoglycerate kinase; P07378; PGK/GAPDH coupled, Kinase-Glo luminescence, 60 min; Potency, µM (highest dose often 57.5 µM), inactives show at the top dose activity change, negative = inhibition, hits mostly inhibitors; 0.043% of 380,000 active; AID 602233; further: nearly all actives have a fitted effect of over 60% in size
#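 Recombinant glycosomal PGK reaction used 1,3-bisphosphoglycerate generated in-well by GAPDH (100nM final) in 100mM TEA pH 7.6, 5mM MgCl2, 0.01% Tween-20. After 60 minutes at room temperature, ATP was read by Kinase-Glo Plus luminescence end-point.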
# GLS inh = glutaminase GLS (human) inhibition; Potency, µM (top dose mostly 45.5 µM), inactives show top-dose activity change, negative = inhibition, hits mostly inhibitors; O94925; GLS enzymatic activity, qHTS titration; 0.21% of 410,000 active
#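 Coupled fluorescence readout: glutamate oxidase/HRP/Amplex Red detect glutamate formed by hKGA from L-glutamine (1 mM solution added). Buffer 45 mM KH2PO4 pH 8.2, 0.02% Tween-20; reads at t0 and 30 min RT.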
# VDR inhibitor = blocks the human vitamin D receptor; P11473; VDR-SRC2-3 peptide fluorescence polarization, 2 h; Potency, µM, without a hit: max response, negative = inhibition, usual class: inhibitors; 0.93% of 400,000 active; AID 504847
#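 VDR–SRC2-3 interaction, FP format. Cmpds 23 nl via pintool, brief spin, 2 h ambient incubation.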
# Pin1 inhibitor = blocks the human prolyl isomerase Pin1; Q13526; Pin1 FP peptide displacement, HiFluor488, 10 min; Potency, µM (doses to about 115 µM), inactives show top-dose activity, negative = inhibition, actives largely listed as inhibitors; 0.009% of 390,000 active; AID 504891; active means well fitted inhibition curve with a large enough effect in the polarisation, with a control signal flat, not every such curve was filed as active; inconclusive means small, poorly fitted or top-dose-only effect, or effect the other way, or a change in a side signal; inactive means no such curve, though single readings can be large or run the other way; the % refers to the polarisation
# Target sequence (Q13526 whole entry, looked up): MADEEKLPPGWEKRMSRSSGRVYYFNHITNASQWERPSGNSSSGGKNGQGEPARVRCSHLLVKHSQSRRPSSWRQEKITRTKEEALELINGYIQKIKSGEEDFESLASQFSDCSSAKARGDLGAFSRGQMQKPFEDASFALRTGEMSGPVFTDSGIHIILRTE
# An asterisk follows results filed as active; i = inactive; ? = inconclusive; / = no result shown. The list is not random: actives were taken first. Their share in the collection is about 1.1%. Unless noted, the call rests on the fitted dose curve; in most records, active means well fitted curve in the direction sought with a large enough effect; inconclusive means small, poorly fitted or top-dose-only effect, or another doubt; inactive means no such curve, though single readings can be large; an effect the other way counts as inactive or inconclusive. Unless noted, on the % scale 0 is the no-effect control and ±100 the full control effect; potency means the concentration at half of the fitted maximal effect.
SMILES,Tb PFK block,Tb PGK inh,GLS inh,VDR inhibitor,Pin1 inhibitor
CCN1CCN(c2nc(-c3ccc(F)cc3)cc(=O)[nH]2)CC1,2%,-5%,20%,-7%,-10%
CSC1CCCCC1(O)CSc1nc2ccccc2o1 (stereo unspecified),15%,-9%,13µM*,-3%,8%
O=C(Nc1cccc(Cl)c1)OCC#CCCl,/,/,/,3.5µM*,/
Nc1cc(Nc2ccc(Br)cc2)nc(N)n1,-8%,-7%,0%,45µM*,?
O=C1C(=O)c2ncccc2-c2cccnc21,/,/,-1%,1.3µM*,/
CCOC(=O)c1ccccc1NC(=O)N(C)CCc1c(C)nn(CC)c1C,/,-5%,0%,1%,-1%
CCOC1=C2[C@H](c3ccccc3)N(S(=O)(=O)c3ccc(C)cc3)C(C(C)(C)C)[C@H]2C(C#N)(C#N)C(C#N)(C#N)C1 (stereo partly specified),/,/,2.2µM*,/,/
C/C(=N\NC(=S)Nc1ccccc1C)c1ccc(O)cc1,3%,8%,10µM*,?,1%
Oc1ccccc1-c1nc2cnccn2c1Nc1ccc(Cl)cc1,/,-2%,4%,-22%,4%
CO[C@@H]1[C@@H]([C@H](C)[C@@H]2O[C@@]3(CC[C@@](C)([C@H]4CC[C@@](C)([C@H]5O[C@H]([C@H]6O[C@](C)(O)[C@H](C)C[C@@H]6C)C[C@H]5O[C@H]5C[C@@H](OC)[C@H](OC)[C@@H](C)O5)O4)O3)C[C@@H](O)[C@@H]2C)O[C@@](O)(CC(=O)O)[C@H](C)[C@H]1OC,/,/,-1%,/,/
O=c1ccc2cc3c4c(c2o1)CCCN4CCC3,-17%,-8%,-10%,2%,?
COc1ccc(C(=O)Oc2c(Sc3ccccc3)c(C)nn2-c2ccccc2)cc1OC,/,-7%,-11%,-29%,5%
COc1cccc(-c2c(-c3cc(OC)cc(OC)c3)n(C)c3ccc(-c4cccc5[nH]ccc45)cc23)c1,-1%,-3%,2%,-27%,28%
N#C/C(=C/c1cn(Cc2ccc(F)cc2)c2ccccc12)C(=O)Nc1cccc(Cl)c1,/,1%,0%,-19%,?
Nc1nc2ccccc2n1C(=O)c1cccs1,-18%,-3%,0%,-2%,-3%
Nc1ccc2c(c1)C(=O)c1ccccc1-2,/,-2%,-15%,7%,0%
O=[N+]([O-])c1ccc(-n2nnnc2-c2ccccc2)cc1,-7%,/,-8%,22µM*,1%
O=S(=O)(c1ccc2c(c1)OCCO2)N1CCN(S(=O)(=O)c2cccc3cccnc23)CC1,/,/,/,/,23%
O=C(NC1CCCCC1)Sc1ccc(Cl)cc1,-4%,7%,8%,22µM*,1%
C[C@@H]1CN([C@H](C)CO)C(=O)CCCn2nncc2CO[C@@H]1CN(C)S(=O)(=O)c1ccccc1,/,-2%,-5%,/,/
CSc1nc(N2CCN(CCO)CC2)c2sc3nc(-c4ccco4)c4c(c3c2n1)CCC4,2%,/,/,/,/
NC(=O)Cn1nc(-c2ccccc2)nc1-c1ccccc1,/,-3%,-8%,16%,-1%
Cc1ccc(-c2nn3c(=O)cc(CN4CCN(C(=O)/C=C/c5ccccc5)CC4)nc3s2)cc1,/,1%,3%,15%,-2%
Cc1c(N/C(=N/S(=O)(=O)c2cc([N+](=O)[O-])ccc2Cl)c2ccccc2)c(=O)n(-c2ccccc2)n1C,2%,-1%,2%,-14%,-12%
CN(Cc1ccco1)c1ccnc(-c2ccccc2C(F)(F)F)n1,/,/,/,45µM*,/
SMILES,Tb PFK block,Tb PGK inh,GLS inh,VDR inhibitor,Pin1 inhibitor
CCOC(=O)c1scc(-c2ccc(C)cc2)c1S(=O)(=O)Nc1ccc(F)c(F)c1,/,-1%,4%,11%,-2%
CCOC(=O)c1ccc(NC(=O)CC2C(=O)N(c3cccc(OC)c3)C(=O)N2Cc2ccc(OC)cc2)cc1 (stereo unspecified),/,i,-9%,-3%,9%
Cc1sc(NC(=O)/C=C/C(=O)O)c(C(N)=O)c1-c1ccc(C(C)(C)C)cc1,0%,0%,19%,79µM*,-1%
O=C(c1cc(C2CCCCN2S(=O)(=O)Cc2ccccc2)on1)N1CCOCC1 (stereo unspecified),/,/,1%,/,/
Nc1ccc2cc3ccc(N)cc3nc2c1,/,/,0%,?,/
Cc1ccc(S(=O)(=O)c2c(C)cc(C)nc2Cl)c(C)c1,-6%,-9%,13µM*,-3%,-4%
CCCCC(CC)COC(=O)CC(C(=O)OCC(CC)CCCC)S(=O)(=O)O (stereo unspecified),/,/,1%,25µM*,/
CC(=O)N1c2ccc(S(=O)(=O)N3CCCCCC3)cc2CC1C(=O)NCc1cccc(C)c1 (stereo unspecified),/,-9%,4%,14%,7%
CCC(Sc1nc2ccccc2c2nc(-c3ccccc3)nn12)C(=O)Nc1cccc(OC)c1 (stereo unspecified),/,2%,2%,21%,0%
O=CN1N=C(c2ccccc2)CC1c1ccc(Cl)cc1 (stereo unspecified),0%,-13%,11%,3%,0%
C=CCOc1c(Cl)cc(CNc2ccc(C)c(Cl)c2)cc1OC,-1%,/,/,/,/
Cc1ccc(S(=O)(=O)n2nc(-c3ccccc3)nc2NCc2ccc(Cl)cc2)cc1,/,-6%,3%,4%,6%
O=C(c1cccc(Cl)c1Cl)N(Cc1ccco1)Cc1cccs1,/,/,/,79µM*,8%
CCOC(=O)c1sc(=NC(=O)c2c(F)cccc2F)n(C)c1C,4%,-5%,18µM*,-13%,-3%
N#CC1(NC(=O)COC(=O)c2cc(O)c3ccccc3c2O)CCCCC1,24%,2%,?,45µM*,?
Oc1ccc(-c2csc(-c3cccnc3)n2)cc1O,-5%,-15%,3.5µM*,26%,?
CCOc1ccc(-n2c(C)cc(C(=O)CCl)c2C)cc1,3%,-6%,1%,50µM*,-3%
COc1ccc(OC)c2c(=S)c3ccccc3[nH]c12,/,/,/,4.5µM*,/
O=C(O)Cc1cccc(OCCCN(Cc2cccc(C(F)(F)F)c2Cl)CC(c2ccccc2)c2ccccc2)c1,/,/,/,40µM*,/
Cc1ccc(C(=O)Oc2ccc(Br)cc2C(=S)N2CCOCC2)cc1,-6%,0%,2%,-24%,-7%
CCOC(=O)CC(NS(=O)(=O)c1ccc(OC)c(OC)c1)c1cccc([N+](=O)[O-])c1 (stereo unspecified),4%,-5%,2%,3%,-6%
O=C1C2=C(S[C@@H]3O[C@H](CO)[C@@H](O)[C@H](O)[C@H]3O2)C(=O)c2ccccc21,/,/,/,35µM*,/
COc1ccc([C@@H]2C[C@H]3[C@@H](CN2S(=O)(=O)c2ccccc2)C(=O)C[C@@H](c2ccccc2F)N3S(=O)(=O)c2ccc(C)cc2)cc1,/,i,0%,/,/
Cc1ccsc1/C=N/Nc1nc(=O)[nH]nc1C,-30%,28µM*,1%,-8%,-4%
